The supplement of paper PMC6953052
± gives the standard deviation of the averaged measurements. Over roughly 1,700 compounds, “fraction of GFP-LC3-positive cells (≥5 vesicles/cell)” has its median near 0.43; the highest 2% begin near 0.81. The sample holds the highest values, similar compounds and a random draw of the others, so the mix is not that of the screen.

tested on: CbCln3 Δex7/8/Δex7/8 GFP-LC3 cerebellar neuronal cells; assay: fraction of GFP-LC3-positive cells (≥5 vesicles/cell); higher = more autophagosome accumulation
Outline: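 Wild-type or mutant CbCln3 cerebellar cells stably expressing GFP-LC3 were plated at 2 × 10^3 per well in 384-well plates and received ~50 nL of compound in DMSO by pin transfer, in duplicate, for 24 h at 33 °C. Hoechst 33342 and LysoTracker Red were added for the last 30 min, after which cells were fixed in 3.2% PFA and three fields per well were imaged at 10×. CellProfiler counted GFP-LC3 vesicles per cell, and out-of-focus images were excluded. The reported value is the fraction of cells reaching a vesicle-count cutoff of 5 or more, averaged over duplicates.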

Row | Structure (SMILES) | fraction of GFP-LC3-positive cells
1 | CCCCCCCCCCCCCCC[C@@H](O)[C@H](CO)NC(=O)CCCCCCC | 0.494
2 | CCCCCCCCCCCCCCC[C@@H](O)[C@H](CO)NC(=O)CCCCCCC [C8 Dihydroceramide] | 0.428
3 | CN(CCc1ccc(Cl)c(Cl)c1)CC(O)COc1ccc(NS(C)(=O)=O)cc1 (stereo not given) | 0.503
4 | CC(=N)NCc1cccc(CN)c1 | 0.371
5 | Cc1c(N(C)CS(=O)(=O)[O-])c(=O)n(-c2ccccc2)n1C.[Na+] [Dipyrone] | 0.447
6 | O=c1c(O)c(-c2ccc(O)cc2)oc2cc(O)cc(O)c12 [Kaempferol] | 0.294
7 | O=C1CCc2c(ccc3ccccc23)O1 [Splitomycin] | 0.354
8 | O=C1C=CC(=O)c2c1ccc1c2ccc2ccccc21 [Chrysene-1,4-quinone] | 0.883
9 | N=C(N)NS(=O)(=O)c1ccc(N)cc1 [Sulfaguanidine] | 0.43
10 | CN(C)CC/C=C1\c2ccccc2COc2ccccc21.Cl [Doxepin hydrochloride] | 0.567
11 | CCCc1c(OCCCCc2nnn[nH]2)ccc(C(C)=O)c1O | 0.398 ± 0.011
12 | Cc1c(N)c(=O)n(-c2ccccc2)n1C [Ampyrone] | 0.49
13 | CO[C@@H]1[C@H](N(C)C(=O)c2ccccc2)C[C@H]2O[C@]1(C)n1c3ccccc3c3c4c(c5c6ccccc6n2c5c31)C(=O)NC4 | 0.636
14 | O=P(O)(O)C(O)c1ccc2ccccc2c1 (stereo not given) | 0.425
15 | CN(C)CC/C=C1\c2ccccc2CSc2ccccc21.Cl [Dosulepin hydrochloride] | 0.637
16 | CN(C)CCn1nnnc1SCC1=C(C(=O)O)N2C(=O)[C@@H](NC(=O)Cc3csc(N)n3)[C@H]2SC1.Cl [Cefotiam hydrochloride] | 0.488
17 | CCCCC/C=C\C[C@@H](O)/C=C/C=C/C=C/[C@@H](O)CCCC(=O)O [5(S),12(R)-DiHETE all trans] | 0.354
18 | Nc1cc(N2CCCCC2)nc(N)[n+]1OS(=O)(=O)[O-] | 0.38
19 | CCCC(=O)Nc1ccc(OCC(O)CNC(C)C)c(C(C)=O)c1.Cl (stereo not given) [Acebutolol hydrochloride] | 0.518
20 | CN(C(=O)CN(CCO)CC(=O)N(C)C(C)(C)Cc1ccccc1)C(C)(C)Cc1ccccc1 [Oxethazaine] | 0.384
21 | CCCCC[C@H](O)/C=C/[C@H]1[C@H](O)CC(=O)[C@@H]1CCCCCCC(=O)O | 0.346
22 | CCCCC[C@H](O)/C=C/[C@H]1[C@H](O)CC(=O)[C@@H]1CCCCCCC(=O)O [Prostaglandin E1] | 0.349
23 | O=c1[nH]c2cc(C(F)(F)F)ccc2n1-c1cc(C(F)(F)F)ccc1O | 0.292
24 | C[n+]1ccccc1/C=N/O.[Cl-] [Pralidoxime chloride] | 0.428
25 | Clc1ccc(COC(Cn2ccnc2)c2ccc(Cl)cc2Cl)c(Cl)c1 (stereo not given) [Miconazole] | 0.337

Row | Structure (SMILES) | fraction of GFP-LC3-positive cells
26 | CC1(C)S[C@@H]2[C@H](NC(=O)[C@H](N)c3ccccc3)C(=O)N2[C@H]1C(=O)OC1OC(=O)c2ccccc21.Cl (stereo not given in full) [Talampicillin hydrochloride] | 0.422
27 | CN/C(=N/CCSCc1nc[nH]c1C)NC#N [Cimetidine] | 0.473
28 | Cn1cnc([N+](=O)[O-])c1Sc1ncnc2[nH]cnc12 [Azathioprine] | 0.388
29 | CCCCC/C=C\C/C=C\C/C=C\C/C=C\CCCC(=O)O[C@@H](CO)COCCCCCCCCCCCCCCCC [1-Hexadecyl-2-arachidonoyl-glycerol] | 0.517
30 | CCCCC/C=C\C/C=C\C/C=C\C/C=C\CCCC(=O)O[C@@H](CO)COCCCCCCCCCCCCCCCC | 0.311
31 | CC(C)n1c(/C=C/[C@H](O)C[C@H](O)CC(=O)[O-])c(-c2ccc(F)cc2)c2ccccc21.[Na+] [Fluvastatin sodium salt] | 0.123
32 | CC(CNC1CCCCC1)OC(=O)c1ccccc1.Cl (stereo not given) [Hexylcaine hydrochloride] | 0.411
33 | O=C1NC(=O)C(c2ccccc2[N+](=O)[O-])=C1Nc1ccc(O)c(Cl)c1 | 0.364
34 | CN[C@@H]1C(O[C@H]2O[C@H](CO)[C@@H](N)[C@H](O)[C@H]2O)O[C@H]2C[C@@H](N)[C@@H](O[C@H]3[C@H](O)[C@@H](O)[C@H](N)C[C@@H]3N)OC2[C@@H]1O (stereo not given in full) [Apramycin] | 0.274
35 | CCCCCCCCCC(=O)N[C@@H](CCCN=C(N)N)C(=O)N[C@H](C(=O)N[C@@H](CCCCN)C(=O)N[C@@H](CCCN=C(N)N)C(=O)CCl)C(C)C | 0.536
36 | CCCCC/C=C\C/C=C\CC1OC1C/C=C\CCCC(=O)O (stereo not given) [8,9-Epoxyeicosatrienoic acid] | 0.41
37 | CCCCC/C=C\C/C=C\CC1OC1C/C=C\CCCC(=O)O (stereo not given) | 0.392
38 | CCCCCC/C=C/CCCCCCCCC(=O)O [10(Z)-Heptadecenoic acid] | 0.419
39 | CCCC[C@@H](C=O)NC(=O)OC(C)(C)C | 0.447
40 | COc1c2occc2c(OC)c2c(=O)cc(C)oc12 [Khellin] | 0.508
41 | Cl.c1cnc(N2CCN(Cc3ccc4c(c3)OCO4)CC2)nc1 [Piribedil hydrochloride] | 0.496
42 | Clc1ccc(COC(Cn2ccnc2)c2ccc(Cl)cc2Cl)cc1.O=[N+]([O-])O (stereo not given) [Econazole nitrate] | 0.353
43 | COC(=O)C1=C(C)NC(C)=C([N+](=O)[O-])C1c1ccccc1C(F)(F)F (stereo not given) | 0.449
44 | CC(=O)N(CC(C)C(=O)O)c1c(I)cc(I)c(N)c1I (stereo not given) [Iocetamic acid] | 0.312
45 | COc1cc(S(C)=O)ccc1-c1nc2ncccc2[nH]1 (stereo not given) [Sulmazole] | 0.364
46 | CN(C)CCCN1c2ccccc2Sc2ccccc21.Cl [Promazine hydrochloride] | 0.434
47 | C#C[C@]1(O)CC[C@H]2[C@@H]3CCC4=C(CCC(=O)C4)[C@H]3CC[C@@]21C [Norethynodrel] | 0.389
48 | COc1ccc2cc([C@@H](C)C(=O)[O-])ccc2c1.[Na+] [(R) -Naproxen sodium salt] | 0.478
49 | Cl.NC(CO)C(=O)NNCc1ccc(O)c(O)c1O (stereo not given) [Benserazide hydrochloride] | 0.411
50 | CC(C)(C)c1cc(O)c(C(C)(C)C)cc1O [2,5-ditertbutylhydroquinone] | 0.696

Row | Structure (SMILES) | fraction of GFP-LC3-positive cells
51 | COc1cc2nc(N(C)CCCNC(=O)C3CCCO3)nc(N)c2cc1OC.Cl (stereo not given) [Alfuzosin hydrochloride] | 0.474
52 | CC(=O)N[C@@H](CC(C)C)C(=O)O [N-Acetyl-L-leucine] | 0.38
53 | COc1ccc2c(c1)c(CC(=O)OCC(=O)O)c(C)n2C(=O)c1ccc(Cl)cc1 [Acemetacin] | 0.361
54 | COc1ccc(CC(N)C(=O)N[C@H]2[C@@H](O)[C@H](n3cnc4c(N(C)C)ncnc43)O[C@@H]2CO)cc1 (stereo not given in full) [puromycin] | 0.782
55 | COc1ccc(C[C@H](N)C(=O)N[C@H]2[C@@H](O)[C@H](n3cnc4c(N(C)C)ncnc43)O[C@@H]2CO)cc1.Cl.Cl [Puromycin dihydrochloride] | 0.937
56 | CNc1ncnc2c1ncn2[C@@H]1O[C@H](CO)[C@@H](O)[C@H]1O [N6-methyladenosine] | 0.417
57 | CCN(CC)CCCC(C)Nc1c2ccc(Cl)cc2nc2ccc(OC)cc12.Cl.Cl.O.O (stereo not given) [Quinacrine dihydrochloride dihydrate] | 0.866
58 | CCN(CC)CCCC(C)Nc1ccnc2cc(Cl)ccc12.O=P(O)(O)O.O=P(O)(O)O (stereo not given) [Chloroquine diphosphate] | 0.518
59 | CCN(CC)Cc1cc(Nc2ccnc3cc(Cl)ccc23)ccc1O.Cl.Cl.O.O [Amodiaquin dihydrochloride dihydrate] | 0.513
60 | NC1CONC1=O (stereo in doubt) [(S)-(-)-Cycloserine] | 0.414
61 | CNC(C)CCC=C(C)C.CNC(C)CCC=C(C)C.O=C(O)C(O)C(O)C(O)C(O)C(=O)O (stereo not given) [Isometheptene mucate] | 0.479
62 | Cc1c(N(C)C)c(=O)n(-c2ccccc2)n1C [Amidopyrine] | 0.504
63 | COc1ccc2cc1Oc1ccc(cc1)C[C@H]1c3cc(c(OC)cc3CCN1C)Oc1c(OC)c(OC)cc3c1[C@H](C2)N(C)CC3 | 0.746
64 | COc1ccc2cc1Oc1ccc(cc1)C[C@H]1c3cc(c(OC)cc3CCN1C)Oc1c(OC)c(OC)cc3c1[C@H](C2)N(C)CC3 [Tetrandrine] | 0.679
65 | COc1cc2c3cc1Oc1c(OC)c(OC)cc4c1[C@@H](Cc1ccc(OC(=O)c5ccc([N+](=O)[O-])cc5)c(c1)Oc1ccc(cc1)C[C@@H]3N(C)CC2)N(C)CC4 [E6 berbamine] | 0.834
66 | c1ccc(CN(CCN(Cc2ccccn2)Cc2ccccn2)Cc2ccccn2)nc1 | 0.952
67 | CNCCc1ccccn1.CS(=O)(=O)O.CS(=O)(=O)O [Betahistine mesylate] | 0.488
68 | CN(C)CCN(Cc1ccc(Cl)cc1)c1ccccn1.Cl [Chloropyramine hydrochloride] | 0.566
69 | CCc1cccc2c3c([nH]c12)C(CC)(CC(=O)O)OCC3 (stereo not given) [Etodolac] | 0.495
70 | CCc1cc(Cl)c(OC)c(C(=O)NC[C@@H]2CCCN2CC)c1O.Cl [S(-)Eticlopride hydrochloride] | 0.341
71 | C[C@]1(Cn2ccnn2)[C@H](C(=O)O)N2C(=O)C[C@H]2S1(=O)=O [Tazobactam] | 0.531
72 | CCCCCCCCCCCCCCC[C@@H](O)[C@@H](N)CO | 0.515
73 | CCCCCCCCCCCCCCC[C@@H](O)[C@@H](N)CO [Dihydrosphingosine] | 0.348
74 | C[C@]12C=CC(=O)C=C1CC[C@@H]1[C@@H]2C(=O)C[C@@]2(C)[C@H]1CC[C@]2(O)C(=O)CO [Prednisone] | 0.49
75 | CCCC[C@@H](C)/C=C(C)/C=C(\C)C(=O)NC1=C[C@@](O)(/C=C/C=C/C=C/C(=O)NC2=C(O)CCC2=O)[C@@H]2O[C@@H]2C1=O [manumycin A] | 0.917
